# Sfp PPTase inh – blocks B. subtilis Sfp PPTase activity. AID 1490. Biochemical Sfp PPTase activity, qHTS. Potency, µM, usual class: inhibitors. 310,000 compounds, 3.5% hits;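 note: the enzyme is Sfp with the accession as filed and its product quenches rhodamine fluorescence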
#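 Sfp 15 nM + cpd, 15 min RT; start w/ rhodamine-CoA 5 uM, BHQ-2-YbbR 12.5 uM (final); 50 mM Hepes pH 7.6, 10 mM MgCl2, 0.01% NP-40, 0.01% BSA; read 525/598 nm at 0 and 30 min.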
# BAZ2B inh – blocks human BAZ2B | Q9UIF8 | AlphaScreen BAZ2B-H3K14Ac peptide displacement | Potency, µM (top dose mostly 114 µM), most hits filed as inhibitors | 360,000 compounds, 4.4% hits; note: nearly all actives have a fitted effect of over 60% in size
#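 BAZ2B (50 nM) with biotin-H3(5-23)K14Ac peptide (50 nM) in PBS pH 7.4, 0.01% Tween-20, preformed 30 min, then compound 30 min at room temperature; top concentration 110uM. AlphaScreen streptavidin donor/nickel chelate acceptor beads (10 ug/mL final), 20 min dark, signal read.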
# G9a block – inhibitors of human histone lysine methyltransferase G9a; Q96KQ7; 350,000 compounds, 8.8% hits; G9a H3K9 monomethylation, AlphaScreen, 2 h; Potency, µM (titrated, usually from 102 µM), usual class: inhibitors; note: nearly all actives have a fitted effect of over 75% in size
# Target sequence (Q96KQ7 913-1193 limits assumed): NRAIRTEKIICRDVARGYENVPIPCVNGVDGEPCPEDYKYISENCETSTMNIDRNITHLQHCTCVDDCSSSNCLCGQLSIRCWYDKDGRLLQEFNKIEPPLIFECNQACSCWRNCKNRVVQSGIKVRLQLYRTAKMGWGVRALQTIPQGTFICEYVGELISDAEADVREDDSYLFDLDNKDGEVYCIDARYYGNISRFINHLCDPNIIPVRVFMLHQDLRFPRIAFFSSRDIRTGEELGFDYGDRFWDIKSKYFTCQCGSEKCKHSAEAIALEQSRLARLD
#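 Quantitative HTS format: methyltransferase activity on a biotin-tagged H3K9 peptide is measured by AlphaScreen, using a rabbit anti-monomethyl-H3K9 antibody with streptavidin donor and anti-IgG acceptor beads. Final levels are 20 nM enzyme, 500 nM peptide, 20 uM SAM; 2 h RT.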
# HP1b chromo inh – blocks HP1-beta chromodomain binding to methylated histone tails | AlphaScreen HP1-beta / biotin-H3K9me3 peptide binding | Potency, µM (doses to about 114 µM), most hits filed as inhibitors | 390,000 compounds, 0.56% hits; note: nearly all actives have a fitted effect of over 70% in size
# Target sequence (P83916 whole entry, looked up): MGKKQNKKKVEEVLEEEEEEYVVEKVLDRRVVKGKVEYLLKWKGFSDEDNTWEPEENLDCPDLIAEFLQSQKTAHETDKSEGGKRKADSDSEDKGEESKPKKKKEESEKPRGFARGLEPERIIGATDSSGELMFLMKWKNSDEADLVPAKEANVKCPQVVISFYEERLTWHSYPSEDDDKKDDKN
#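 AlphaScreen: HP1-beta (50 nM) preformed 30 min with biotin-H3(1-18)K9me3 peptide (50 nM) in PBS pH 7.4, 0.01% Tween-20. Compound added for 30 min at RT, then streptavidin donor/nickel chelate acceptor beads (10 ug/mL) for 30 min.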
# JMJD2A Tudor – inhibitors of human JMJD2A Tudor domain; AlphaScreen JMJD2A-Tudor / H3K4me3 peptide binding; AID 504339; O75164; 390,000 compounds, 4.4% hits; Potency, µM (doses to about 114 µM), most hits filed as inhibitors; note: nearly all actives have a fitted effect of over 50% in size
# PLK1 PBD block – blocks phosphopeptide binding to human PLK1 polo-box domain | Plk1 PBD binding of FITC phosphopeptide, fluorescence polarization | Potency, µM, hits mostly inhibitors | 360,000 compounds, 2.8% hits | AID 720504; note: series mostly up to about 57 µM; nearly all actives have a fitted effect of over 65% in size
# Hits are given with their value; - = inactive; ? = inconclusive; . = no result shown; ! = a repeat was not active; [ ] = another dose, or the depositor's remark. A selection: hits, their analogues and other compounds. The true share with any hit is near 12%. Calls come from the whole dose curve; as a rule, active = well fitted curve in the direction sought with a large enough effect; inconclusive = small, poorly fitted or top-dose-only effect, or another doubt; inactive = no such curve, though single readings can be large; an effect the other way counts as inactive or inconclusive.
SMILES,Sfp PPTase inh,BAZ2B inh,G9a block,HP1b chromo inh,JMJD2A Tudor,PLK1 PBD block
CC1CCCN(c2nc(NCc3ccco3)nc(N)c2[N+](=O)[O-])C1 (stereo not given),-,50µM,?,?,?,-
COc1ccc(C2C3=C(CC(C)(C)CC3=O)Oc3ncn(CC(C)C)c(=N)c32)cc1 (stereo not given),-,-,-,-,-,-
Cc1ccc(OCCCCNC2CCCCC2)c(C)c1,-,79.4µM,14.1µM,-,28.2µM,-
Cc1cc(O)cc(O)c1C(=O)OC1(C)C(=O)C=C2C=C(/C=C/CO)OC=C2C1=O (stereo not given),-,.,.,.,.,.
CC(=O)NCCNC(=O)c1ccc2c(=O)n(CCc3ccccc3)c(=O)[nH]c2c1,.,-,-,-,-,.
CCCCCCCCCCCC1=C(O)C(=O)C=C(O)C1=O,-,.,.,?,28µM,30µM
O=C(NCC1CC1)Nc1ccc(Cl)cc1,-,-,-,-,-,-
C[n+]1cc2c3c(ccc2c2ccc4cc5c(cc4c21)OCO5)OCO3,8.9µM!,.,1.9µM,-,89µM,.
CCCCCCc1c(O)c2ccccc2[nH]c1=O,-,-,-,-,-,-
CCN1CCOC(CC(=O)Nc2cccc([N+](=O)[O-])c2)C1=O (stereo not given),?,-,7.9µM,-,-,-
CCOC(=O)C1=C(N)n2c(s/c(=C/c3ccco3)c2=O)=C(C(=O)OC)C1c1ccco1 (stereo not given),16µM,?,?,?,56µM,-
CCOC(=O)C1=C(C)N=c2s/c(=C\c3ccc(C(=O)O)cc3)c(=O)n2C1c1ccc(OC)cc1OC (stereo not given),.,.,.,-,-,-
COc1cccc(/C=C2/C(=O)NN(c3ccc(Br)cc3)C2=O)c1O,-,?,.,-,?,7.5µM
COc1ccc(-c2nc(C#N)c(NCCc3ccccc3)o2)cc1,-,-,-,-,-,-
CC(=O)c1c(C)[nH]c(C(=O)Nc2nccs2)c1C,-,?,-,-,22µM,-
Cc1nc(SCc2ccc(Cl)c(Cl)c2)ncc1C(=O)O,-,-,-,-,-[11.4 µM],?
C=CCNc1nc(C2(C)CC3(CC(C)(C)OC3=O)C(=O)O2)cs1 (stereo not given),-,-,40µM,-,-,-
Cc1nc2ccccn2c1C(=O)N/N=C/c1ccccc1,-,-,-[2.33 µM],-,-,-
Cc1ncoc1C(=O)N1CCCC(C(=O)c2ccc(C(F)(F)F)cc2)C1 (stereo not given),-,-,25.1µM,-,-,-
CCN(CC#CCC1(O)c2ccccc2-c2ccccc21)CCO,89µM,?,-[0.0925 µM],-,89µM,-
Cc1ccc(C(=O)N/C(=C/c2ccccc2F)C(=O)NCCCn2ccnc2)cc1,-,-,-,-,-,26.7µM
O=C(NNC(=O)c1ccccc1Br)c1ccc2nc[nH]c2c1,-,50.1µM,.,-,?,-
N#CC1=C(N)N(c2ccc(Br)cc2)C2=C(C(=O)CCC2)C1c1cccnc1 (stereo not given),5.6µM,-,11µM,-,-,-
C/C(=N/NC(=O)c1cnccn1)c1cccs1,-,?,-,-,25µM,-
COCCN(CC(=O)NCC1CCCO1)C(=O)CCC(=O)Nc1ccccn1 (stereo not given),-,-,-,-,?,4.7µM
SMILES,Sfp PPTase inh,BAZ2B inh,G9a block,HP1b chromo inh,JMJD2A Tudor,PLK1 PBD block
O=c1cc(-c2ccccc2)[nH]c2[nH]n(-c3ccccc3)c(=O)c12,-,?,45µM,-,-,-
COC(=O)NC(/C=C/c1ccccc1)[C@]1(C(C)=O)CCCC1=O (stereo not given in full),-,.,.,.,.,.
O=C1NC[C@H](CCCCN2C[C@@H](Cc3ccccc3)N(CCC3CCCCC3)C(=O)C2=O)N(CCC2CCCCC2)C1=O,.,.,.,.,.,-
CN(C)S(=O)(=O)c1ccc2c(c1)N(CC(=O)N1CCCCC1)CCS2,.,-,-,-,-,.
O=c1[nH]nc(-c2cc(-c3ccccc3)nc3ccccc23)o1,.,.,.,.,.,-
CCc1nc2ccc(C(=O)Nc3cccc(OCC(=O)N(C)C)c3)cn2c1N(C)Cc1ccc(OC)cc1,.,.,.,.,.,-
COc1cc(C(C)=O)ccc1OCC(O)CNCC(O)c1ccccc1 (stereo not given),-,56µM,-,?,28µM,-
COc1cc(C)ccc1OCc1cc(C(=O)N2CCCCCC2)no1,-,-,.,-,15.8µM,26.7µM
COCCCn1cn[nH]c1=S,?,-,?,-,?,-

# Screening data from PubChem BioAssay.
